From the supplement of paper PMC10849652 come the findings set out here.

The full data set covers some 7,900 targets. This sample favours those with a hit. About 0.6% of all pairs of compound and target were hits. Values without a mark were called inactive.

Chain of UniProt O15228 (O15228 whole entry, looked up): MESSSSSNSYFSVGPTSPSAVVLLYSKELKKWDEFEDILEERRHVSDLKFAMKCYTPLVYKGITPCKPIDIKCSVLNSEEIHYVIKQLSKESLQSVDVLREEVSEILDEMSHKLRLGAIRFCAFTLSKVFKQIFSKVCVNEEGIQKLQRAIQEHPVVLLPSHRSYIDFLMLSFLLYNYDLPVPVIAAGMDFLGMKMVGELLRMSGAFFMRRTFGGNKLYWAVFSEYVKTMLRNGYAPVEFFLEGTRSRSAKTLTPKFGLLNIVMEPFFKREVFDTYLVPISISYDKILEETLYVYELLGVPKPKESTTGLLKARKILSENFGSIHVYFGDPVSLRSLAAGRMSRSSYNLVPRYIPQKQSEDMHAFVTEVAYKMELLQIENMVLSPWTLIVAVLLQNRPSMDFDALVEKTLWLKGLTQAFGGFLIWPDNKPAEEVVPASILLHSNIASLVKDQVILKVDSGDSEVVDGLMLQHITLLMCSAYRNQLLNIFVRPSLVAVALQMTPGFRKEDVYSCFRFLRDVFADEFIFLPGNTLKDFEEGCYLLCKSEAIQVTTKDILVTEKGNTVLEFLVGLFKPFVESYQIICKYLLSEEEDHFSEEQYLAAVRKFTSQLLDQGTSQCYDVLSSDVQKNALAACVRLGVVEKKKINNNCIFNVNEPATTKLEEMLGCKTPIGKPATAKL
Chain of UniProt Q96JB3 (Q96JB3 whole entry, looked up): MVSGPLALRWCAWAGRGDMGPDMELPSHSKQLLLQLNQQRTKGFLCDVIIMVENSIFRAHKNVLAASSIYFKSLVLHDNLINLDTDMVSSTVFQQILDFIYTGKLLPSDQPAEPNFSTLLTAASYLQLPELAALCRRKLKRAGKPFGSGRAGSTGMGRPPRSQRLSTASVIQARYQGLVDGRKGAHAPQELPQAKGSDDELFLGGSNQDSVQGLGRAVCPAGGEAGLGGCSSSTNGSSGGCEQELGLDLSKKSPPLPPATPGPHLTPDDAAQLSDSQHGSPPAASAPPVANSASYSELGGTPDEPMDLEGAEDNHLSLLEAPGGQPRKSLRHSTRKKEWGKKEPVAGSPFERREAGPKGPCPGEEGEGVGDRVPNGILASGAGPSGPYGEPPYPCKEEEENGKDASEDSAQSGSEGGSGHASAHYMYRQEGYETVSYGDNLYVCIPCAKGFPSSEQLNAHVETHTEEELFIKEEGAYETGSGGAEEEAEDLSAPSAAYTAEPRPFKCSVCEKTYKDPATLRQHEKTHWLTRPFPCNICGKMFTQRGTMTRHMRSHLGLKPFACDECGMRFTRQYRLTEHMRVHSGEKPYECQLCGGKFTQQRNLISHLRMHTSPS
Chain of UniProt P22570 (P22570 whole entry, looked up): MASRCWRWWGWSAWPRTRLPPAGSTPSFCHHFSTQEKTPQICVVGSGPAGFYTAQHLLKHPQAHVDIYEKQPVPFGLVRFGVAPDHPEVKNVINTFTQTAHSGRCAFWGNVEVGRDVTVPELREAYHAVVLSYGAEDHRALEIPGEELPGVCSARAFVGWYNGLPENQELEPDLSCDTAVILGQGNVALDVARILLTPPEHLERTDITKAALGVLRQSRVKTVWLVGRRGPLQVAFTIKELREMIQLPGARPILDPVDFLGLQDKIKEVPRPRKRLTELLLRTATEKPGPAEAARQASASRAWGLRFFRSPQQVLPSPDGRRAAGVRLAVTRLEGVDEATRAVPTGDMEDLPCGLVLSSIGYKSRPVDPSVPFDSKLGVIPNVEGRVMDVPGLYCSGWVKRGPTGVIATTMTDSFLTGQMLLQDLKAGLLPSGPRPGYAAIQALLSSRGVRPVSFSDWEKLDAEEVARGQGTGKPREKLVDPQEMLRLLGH
Chain of UniProt Q01628 (Q01628 whole entry, looked up): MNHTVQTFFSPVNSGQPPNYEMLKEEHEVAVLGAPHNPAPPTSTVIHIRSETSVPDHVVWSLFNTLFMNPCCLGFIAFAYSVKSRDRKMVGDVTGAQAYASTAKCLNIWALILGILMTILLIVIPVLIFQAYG
Chain of UniProt Q13907 (Q13907 whole entry, looked up): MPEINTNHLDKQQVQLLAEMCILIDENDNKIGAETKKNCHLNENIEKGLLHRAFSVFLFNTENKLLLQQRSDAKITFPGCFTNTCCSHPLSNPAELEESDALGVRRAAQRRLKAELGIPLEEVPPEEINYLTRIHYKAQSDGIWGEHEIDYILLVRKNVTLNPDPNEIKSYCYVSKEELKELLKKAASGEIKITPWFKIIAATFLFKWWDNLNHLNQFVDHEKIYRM
Chain of UniProt Q9BUJ2 (Q9BUJ2 whole entry, looked up): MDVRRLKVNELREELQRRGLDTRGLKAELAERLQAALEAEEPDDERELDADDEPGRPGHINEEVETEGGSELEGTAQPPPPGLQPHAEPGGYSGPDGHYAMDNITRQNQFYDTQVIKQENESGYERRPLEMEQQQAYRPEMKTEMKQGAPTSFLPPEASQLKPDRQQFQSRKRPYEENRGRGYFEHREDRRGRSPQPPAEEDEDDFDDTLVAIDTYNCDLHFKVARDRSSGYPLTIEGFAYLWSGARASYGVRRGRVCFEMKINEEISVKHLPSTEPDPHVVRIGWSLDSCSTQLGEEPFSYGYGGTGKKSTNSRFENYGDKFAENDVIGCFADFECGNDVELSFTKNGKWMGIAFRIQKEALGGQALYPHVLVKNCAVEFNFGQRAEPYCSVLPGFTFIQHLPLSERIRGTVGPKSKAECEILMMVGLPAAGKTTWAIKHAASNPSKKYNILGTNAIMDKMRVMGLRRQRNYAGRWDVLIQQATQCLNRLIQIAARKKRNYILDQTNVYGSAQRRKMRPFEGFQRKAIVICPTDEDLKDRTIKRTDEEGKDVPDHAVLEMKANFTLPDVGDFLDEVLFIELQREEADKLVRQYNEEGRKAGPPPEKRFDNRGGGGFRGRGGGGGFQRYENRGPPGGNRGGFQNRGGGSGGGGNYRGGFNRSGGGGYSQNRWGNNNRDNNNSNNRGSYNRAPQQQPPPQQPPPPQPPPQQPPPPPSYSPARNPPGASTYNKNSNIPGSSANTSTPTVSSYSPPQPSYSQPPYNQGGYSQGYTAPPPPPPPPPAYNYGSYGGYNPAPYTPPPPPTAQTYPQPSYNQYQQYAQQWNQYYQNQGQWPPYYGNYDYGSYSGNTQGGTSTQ
Chain of UniProt Q9Y692 (Q9Y692 whole entry, looked up): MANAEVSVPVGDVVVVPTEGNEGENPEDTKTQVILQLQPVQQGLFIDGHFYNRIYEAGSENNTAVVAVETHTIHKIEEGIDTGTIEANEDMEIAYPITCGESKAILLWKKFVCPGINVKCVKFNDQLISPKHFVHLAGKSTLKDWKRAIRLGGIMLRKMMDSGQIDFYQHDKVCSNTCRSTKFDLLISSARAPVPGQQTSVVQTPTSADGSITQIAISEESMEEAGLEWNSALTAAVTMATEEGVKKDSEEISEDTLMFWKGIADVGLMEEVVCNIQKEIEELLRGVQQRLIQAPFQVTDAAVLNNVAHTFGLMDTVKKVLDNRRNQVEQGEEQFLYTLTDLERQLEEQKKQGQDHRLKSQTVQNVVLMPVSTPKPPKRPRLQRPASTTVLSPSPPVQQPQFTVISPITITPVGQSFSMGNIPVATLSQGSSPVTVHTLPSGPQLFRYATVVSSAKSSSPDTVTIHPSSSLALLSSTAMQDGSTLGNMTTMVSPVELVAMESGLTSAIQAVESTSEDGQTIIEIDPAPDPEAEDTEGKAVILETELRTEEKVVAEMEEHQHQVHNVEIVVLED
Chain of UniProt P85037 (P85037 whole entry, looked up): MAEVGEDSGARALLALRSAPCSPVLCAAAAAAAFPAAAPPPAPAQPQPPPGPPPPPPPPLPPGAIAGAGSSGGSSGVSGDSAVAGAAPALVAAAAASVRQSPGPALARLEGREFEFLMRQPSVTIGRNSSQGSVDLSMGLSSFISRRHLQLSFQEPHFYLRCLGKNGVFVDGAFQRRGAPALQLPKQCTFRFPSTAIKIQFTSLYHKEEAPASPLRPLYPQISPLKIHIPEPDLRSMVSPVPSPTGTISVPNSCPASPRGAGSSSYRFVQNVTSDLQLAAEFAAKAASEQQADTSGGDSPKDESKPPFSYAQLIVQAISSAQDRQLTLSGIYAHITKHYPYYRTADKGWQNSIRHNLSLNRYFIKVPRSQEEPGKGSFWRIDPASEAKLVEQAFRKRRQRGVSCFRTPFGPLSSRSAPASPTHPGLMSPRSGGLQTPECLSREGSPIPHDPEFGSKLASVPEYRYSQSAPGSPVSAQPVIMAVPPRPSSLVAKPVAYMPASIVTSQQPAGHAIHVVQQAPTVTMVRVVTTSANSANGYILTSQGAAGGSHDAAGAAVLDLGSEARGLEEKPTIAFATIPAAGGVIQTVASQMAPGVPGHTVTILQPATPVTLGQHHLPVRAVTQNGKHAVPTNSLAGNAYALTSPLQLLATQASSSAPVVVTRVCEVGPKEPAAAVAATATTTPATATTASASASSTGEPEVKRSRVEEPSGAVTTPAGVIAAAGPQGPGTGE
Chain of UniProt Q00688 (Q00688 whole entry, looked up): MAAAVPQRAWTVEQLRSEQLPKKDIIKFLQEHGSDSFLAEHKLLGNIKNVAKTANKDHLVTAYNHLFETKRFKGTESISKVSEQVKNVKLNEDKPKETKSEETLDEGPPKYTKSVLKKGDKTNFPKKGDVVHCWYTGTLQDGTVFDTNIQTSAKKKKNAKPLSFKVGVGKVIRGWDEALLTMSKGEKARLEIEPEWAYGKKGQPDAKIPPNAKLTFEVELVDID
Chain of UniProt P31943 (P31943 whole entry, looked up): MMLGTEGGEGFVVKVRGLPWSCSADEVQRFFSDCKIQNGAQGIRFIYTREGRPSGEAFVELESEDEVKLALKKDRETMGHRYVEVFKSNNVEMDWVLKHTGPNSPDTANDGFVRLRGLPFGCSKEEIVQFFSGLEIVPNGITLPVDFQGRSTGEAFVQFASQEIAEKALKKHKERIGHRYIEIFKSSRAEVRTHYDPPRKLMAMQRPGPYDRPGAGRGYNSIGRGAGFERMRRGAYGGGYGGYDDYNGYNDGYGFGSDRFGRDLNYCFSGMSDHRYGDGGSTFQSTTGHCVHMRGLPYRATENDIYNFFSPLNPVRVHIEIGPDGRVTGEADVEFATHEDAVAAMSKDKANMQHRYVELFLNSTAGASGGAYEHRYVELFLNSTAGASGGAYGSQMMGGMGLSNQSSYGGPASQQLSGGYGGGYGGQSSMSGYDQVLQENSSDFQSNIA

Compound in the experiment: Cc1sc2c(c1C)C(c1ccc(Cl)cc1)=N[C@@H](CC(=O)OC(C)(C)C)c1nnc(C)n1-2
Kind of experiment: log2 fold change, soluble protein after heating vs DMSO (PISA); higher = thermal stabilisation; K562 cells, 10 uM, 30 min; active = over 0.2 and 3.5 SD of the protein, either way, in both replicates (recomputed). In outline:
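Quantification of soluble protein used TMTpro 16plex LC-MS/MS, with channel sums equalised. Samples were the supernatant after 21,000xg for 90 min of pooled aliquots from K562 cells (2×10^6 cells/mL) treated with 10 μM compound for 30 min, heated for 3 min over 48°C-58°C, and extracted in PBS with 0.5% NP-40 at 4°C. Values, from duplicates, describe thermal stability against control samples on a log2 fold-change scale.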
Turning to HNRNPUL2 (UniProt Q1KMD3), the log2 fold change was 0.105.

In the case of FOXK1 (UniProt P85037), the log2 fold change was -0.402.

As to GTF2A1 (UniProt P52655), the log2 fold change is -0.004.

As for HSD17B12 (UniProt Q53GQ0), the log2 fold change is 0.042.

Take IDI1 isoform 2 (UniProt Q13907): the log2 fold change was 0.003.

As to HEXA (UniProt P06865), the log2 fold change is -0.018.

For the target GCC2 (UniProt Q8IWJ2), the log2 fold change was 0.066.

In the case of FDXR isoform 7 (UniProt P22570), the log2 fold change was -0.037.

Consider IFT80 isoform 3 (UniProt Q9P2H3), for which the log2 fold change is -0.036.

Regarding HIST2H2BF isoform 2 (UniProt Q5QNW6), the log2 fold change is -0.082.

Regarding IFITM3 (UniProt Q01628), the log2 fold change was 0.081.

As for GLUL (UniProt P15104), the log2 fold change is -0.007.

Consider HIP1 (UniProt O00291), for which the log2 fold change was 0.019.

As to GLS (UniProt O94925), the log2 fold change was 0.013.

As for HIC2 (UniProt Q96JB3), the log2 fold change is 0.205.

Turning to GNPAT (UniProt O15228), the log2 fold change was -0.01.

With GTF2H3 (UniProt Q13889), the log2 fold change is 0.048.

Turning to FKBP3 (UniProt Q00688), the log2 fold change was 0.011.

Turning to GLA (UniProt P06280), the log2 fold change is 0.007.

On to HNRNPH1 (UniProt P31943), for which the log2 fold change is -0.015.

On to HNRNPUL1 (UniProt Q9BUJ2), for which the log2 fold change is 0.07.

Take GMEB1 (UniProt Q9Y692): the log2 fold change was 0.024.

For the target GALK1 isoform 2 (UniProt P51570), the log2 fold change was -0.024.
